Ten compounds from PubChem BioAssay (NCATS) can be followed below.

The target of assay [1] is Calcium and integrin-binding protein 1 (Homo sapiens) (UniProt Q99828). Description: Validation qHTS for Identification of Calcium Integrin Binding protein 1 (CIB1) Competitor (AID 1508618). Further: on the % scale 0 is the no-effect control and ±100 the full control effect. Put shortly:
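CIB1-GST (1 uM final) incubated 15 min at room temperature with compounds (up to 114 uM), then FITC-labelled alphaIIb peptide (100 nM) added. FP read (Ex 480/Em 540) after 15 min, pH 7.4 buffer containing 5 mM CaCl2.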
A general note: In qHTS, concentration-response curves come from the screen itself.

Assay [2] shares this target. Description: Primary qHTS for Identification of Calcium Integrin Binding Protein 1 (CIB1) Competitor (AID 1508620).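 Further: GST tagged CIB1 binding a fluorescein labelled alphaIIb integrin peptide tracer; top concentration of the series differs between compounds; on the % scale 0 is the no-effect control and ±100 the full control effect.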 The gist of the method:
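CIB1-GST (1 uM final) and compound incubated 15 min at room temperature before adding FITC-alphaIIb peptide tracer (100 nM final). Competition for binding read by fluorescence polarization (ex 480, em 540) after another 15 min at room temperature.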

Assay [3] is described as follows: Primary qHTS for small molecule stabilizers of the endoplasmic reticulum resident proteome: Secreted ER Calcium Modulated Protein (SERCaMP) assay (AID 1508630). Further: on the % scale 0 is the no-effect control and ±100 the full control effect. The gist of the method:
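The SH-SY5Y reporter protocol was run at 3 concentrations up to 38.3 uM (primary) or 11 concentrations (follow-up): 16 h compound, 100 nM thapsigargin for 4 h, then extracellular luciferase luminescence.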

The nature of assay [4]: A High-Content qHTS Against Drug Library for the Identification of Small Molecules that Inhibit DYT1 Early Onset Primary Dystonia-Associated Cell Pathology (AID 1645839; calls by dose curve; further: series mostly up to about 46 µM). Put shortly: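 High-content imaging quantified EGFP-TorsinA mislocalization in HEK293-derived cells inducibly expressing DYT1 mutant torsinA, after 48 h exposure to compound given together with tetracycline induction. Cell count served as a toxicity channel alongside %pathology.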

For assay [5], the target named is Cytochrome P450 2D6 (Homo sapiens) (UniProt P10635). Description: Cytochrome P450 family 2 subfamily D member 6 (CYP2D6) small molecule antagonists: luciferase biochemical (cell-free) qHTS assay (AID 1645840; active means well fitted curve in the direction sought with a large enough effect in the repeat runs; an effect the other way counts as inactive or inconclusive; further: nearly all actives have a fitted effect of over 55% in size; further: potency means the concentration at half of the fitted maximal effect). The gist of the method:
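P450-Glo CYP2D6 system: proluciferin substrate converted by enzyme to luciferin, read by luminescence proportional to activity. Enzyme-substrate mix with compound 10 min at room temperature, then NADPH regeneration 1 h before detection reagent.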

In assay [6] the target is Cytochrome P450 2C9 (Homo sapiens) (UniProt P11712). Description: Cytochrome P450 family 2 subfamily C member 9 (CYP2C9) small molecule antagonists: luciferase biochemical (cell-free) qHTS assay (AID 1645842; active means well fitted curve in the direction sought with a large enough effect in the repeat runs; an effect the other way counts as inactive or inconclusive; further: nearly all actives have a fitted effect of over 55% in size; further: potency means the concentration at half of the fitted maximal effect). Put shortly:
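P450-Glo CYP2C9 system: proluciferin substrate with enzyme in mix containing 0.4% BSA, 10 min at room temperature, then NADPH regeneration solution added and incubated 1 h at 37C. Detection reagent stopped reaction; luminescence read after 20 min as RLU.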

Assay [7] in a line: Primary qHTS for inhibitors of nuclear receptor binding SET domain protein 2 (NSD2) in an isogenic RCH-ACV NSD2 p.E1099K mutant (9B) (AID 1645876). Further: nearly all actives have a fitted effect of over 70% in size.
Assay [8] can be described thus: Primary qHTS for inhibitors of nuclear receptor binding SET domain protein 2 (NSD2) in an RCH-ACV wild type WT cells (2C) (AID 1645877). Further: nearly all actives have a fitted effect of over 70% in size.
In assay [9] the target is Papain (Carica papaya) (UniProt P00784). Description: Primary qHTS assay for inhibitors of the protease papain (AID 1645873).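 Further: papain turnover of Z-FR-AMC read as the AMC fluorescence gain over 10 min; series mostly up to about 50 µM; on the % scale 0 is the no-effect control and ±100 the full control effect.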
Assay [10] concerns the target Rap guanine nucleotide exchange factor 3 (Homo sapiens) (UniProt O95398). Description: Confirmatory qHTS for antagonist of cAMP-regulated guanine nucleotide exchange factor 3 (EPAC1) (AID 1645880).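 Further: plate controls were DMSO only for no effect and full effect of the ATA control for full effect; nearly all actives have a fitted effect of over 55% in size.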 The gist of the method: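 Released BODIPY-GDP fluoresces less than Rap1-bound BODIPY-GDP; the signal is followed at 480/540 nm at 5-min intervals over 30 min, after 5 min at room temperature. Reactions contain 100 nM EPAC1, 250 nM RAP1B-BODIPY-GDP and 50 uM GDP; results are normalized to ATA and DMSO.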

Assay [11] shares this target. Description: Confirmatory qHTS for agonist of cAMP-regulated guanine nucleotide exchange factor 3 (EPAC1) (AID 1645881).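 Further: EPAC1 catalysed release of BODIPY-GDP from Rap1B seen as fluorescence loss; 100% = effect of cAMP agonist control; nearly all actives have a fitted effect of over 75% in size.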
Assay [12] concerns the target Rap guanine nucleotide exchange factor 4 (Homo sapiens) (UniProt Q8WZA2). Description: Confirmatory qHTS for agonist of cAMP-regulated guanine nucleotide exchange factor 4 (EPAC2) (AID 1645884).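 Further: nucleotide exchange releases bodipy-GDP from Rap1 and this lowers its fluorescence; on the % scale 0 is the no-effect control and ±100 the full control effect; nearly all actives have a fitted effect of over 65% in size.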
The target is the same in assay [13]. Description: Confirmatory qHTS for antagonist of cAMP-regulated guanine nucleotide exchange factor 4 (EPAC2) (AID 1645885). Further: potency means the concentration at half of the fitted maximal effect; nearly all actives have a fitted effect of over 25% in size.

Inconclusive results are not listed. A number with no mark means an inactive call. Active and inactive are the calls of the source. Unless noted, the call rests on the fitted dose curve; in most records, active means well fitted curve in the direction sought with a large enough effect; inconclusive means small, poorly fitted or top-dose-only effect, or another doubt; inactive means no such curve, though single readings can be large; an effect the other way counts as inactive or inconclusive.

Rap guanine nucleotide exchange factor 3 (Homo sapiens), sequence (O95398 whole entry, looked up): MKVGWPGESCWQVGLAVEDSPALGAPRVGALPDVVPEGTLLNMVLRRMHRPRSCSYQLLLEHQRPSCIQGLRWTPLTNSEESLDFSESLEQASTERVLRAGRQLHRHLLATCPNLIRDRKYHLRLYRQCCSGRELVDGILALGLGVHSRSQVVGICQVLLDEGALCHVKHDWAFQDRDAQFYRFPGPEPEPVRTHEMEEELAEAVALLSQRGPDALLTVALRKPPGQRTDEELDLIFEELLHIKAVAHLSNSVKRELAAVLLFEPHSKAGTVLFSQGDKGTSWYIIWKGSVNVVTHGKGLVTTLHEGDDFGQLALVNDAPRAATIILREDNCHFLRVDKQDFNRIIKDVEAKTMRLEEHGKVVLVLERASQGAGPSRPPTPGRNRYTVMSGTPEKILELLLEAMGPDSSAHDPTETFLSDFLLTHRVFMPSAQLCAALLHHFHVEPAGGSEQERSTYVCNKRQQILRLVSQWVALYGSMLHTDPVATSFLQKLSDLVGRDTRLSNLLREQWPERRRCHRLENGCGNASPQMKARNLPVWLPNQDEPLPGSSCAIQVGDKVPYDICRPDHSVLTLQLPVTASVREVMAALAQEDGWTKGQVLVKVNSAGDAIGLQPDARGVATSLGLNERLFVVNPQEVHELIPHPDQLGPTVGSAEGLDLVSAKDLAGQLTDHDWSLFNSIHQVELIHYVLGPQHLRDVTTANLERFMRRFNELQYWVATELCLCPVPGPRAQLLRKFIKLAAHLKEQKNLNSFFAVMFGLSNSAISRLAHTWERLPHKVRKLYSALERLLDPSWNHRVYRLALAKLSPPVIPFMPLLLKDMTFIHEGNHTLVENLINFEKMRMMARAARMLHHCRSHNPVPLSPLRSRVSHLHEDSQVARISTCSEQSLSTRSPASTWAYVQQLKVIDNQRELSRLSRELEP
Cytochrome P450 2D6 (Homo sapiens), sequence (P10635 whole entry, looked up): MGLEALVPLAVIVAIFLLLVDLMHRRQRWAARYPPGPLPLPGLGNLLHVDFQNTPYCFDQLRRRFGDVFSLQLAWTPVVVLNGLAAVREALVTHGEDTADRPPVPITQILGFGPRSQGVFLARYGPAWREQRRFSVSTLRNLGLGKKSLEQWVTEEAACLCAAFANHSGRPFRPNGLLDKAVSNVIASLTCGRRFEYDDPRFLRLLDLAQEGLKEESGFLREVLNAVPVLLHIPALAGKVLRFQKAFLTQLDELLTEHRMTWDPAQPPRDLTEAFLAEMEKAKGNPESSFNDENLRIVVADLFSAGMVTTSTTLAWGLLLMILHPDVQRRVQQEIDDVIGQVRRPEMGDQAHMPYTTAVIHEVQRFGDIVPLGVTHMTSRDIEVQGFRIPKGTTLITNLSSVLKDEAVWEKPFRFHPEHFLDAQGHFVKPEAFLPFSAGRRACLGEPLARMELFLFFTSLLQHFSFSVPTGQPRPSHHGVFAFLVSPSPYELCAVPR
Cytochrome P450 2C9 (Homo sapiens), sequence (P11712 whole entry, looked up): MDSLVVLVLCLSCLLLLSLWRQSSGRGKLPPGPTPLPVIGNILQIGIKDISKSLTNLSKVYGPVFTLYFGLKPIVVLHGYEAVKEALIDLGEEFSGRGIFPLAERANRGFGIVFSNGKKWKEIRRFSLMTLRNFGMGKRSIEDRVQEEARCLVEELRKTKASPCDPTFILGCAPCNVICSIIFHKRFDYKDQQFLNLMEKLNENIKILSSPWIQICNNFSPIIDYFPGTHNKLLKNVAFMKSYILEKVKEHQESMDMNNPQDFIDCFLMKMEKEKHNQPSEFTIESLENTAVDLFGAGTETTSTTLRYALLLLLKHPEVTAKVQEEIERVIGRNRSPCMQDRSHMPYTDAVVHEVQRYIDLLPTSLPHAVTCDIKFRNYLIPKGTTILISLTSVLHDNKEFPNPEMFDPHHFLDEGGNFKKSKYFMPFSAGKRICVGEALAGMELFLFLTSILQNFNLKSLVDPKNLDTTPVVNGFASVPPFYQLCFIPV
Calcium and integrin-binding protein 1 (Homo sapiens), sequence (Q99828 whole entry, looked up): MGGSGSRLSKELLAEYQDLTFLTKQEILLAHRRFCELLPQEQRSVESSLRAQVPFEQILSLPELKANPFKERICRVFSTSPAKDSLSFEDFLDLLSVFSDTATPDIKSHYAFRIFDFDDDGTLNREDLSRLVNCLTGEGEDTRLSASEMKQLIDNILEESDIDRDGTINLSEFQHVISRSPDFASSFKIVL
Rap guanine nucleotide exchange factor 4 (Homo sapiens), sequence (Q8WZA2 whole entry, looked up): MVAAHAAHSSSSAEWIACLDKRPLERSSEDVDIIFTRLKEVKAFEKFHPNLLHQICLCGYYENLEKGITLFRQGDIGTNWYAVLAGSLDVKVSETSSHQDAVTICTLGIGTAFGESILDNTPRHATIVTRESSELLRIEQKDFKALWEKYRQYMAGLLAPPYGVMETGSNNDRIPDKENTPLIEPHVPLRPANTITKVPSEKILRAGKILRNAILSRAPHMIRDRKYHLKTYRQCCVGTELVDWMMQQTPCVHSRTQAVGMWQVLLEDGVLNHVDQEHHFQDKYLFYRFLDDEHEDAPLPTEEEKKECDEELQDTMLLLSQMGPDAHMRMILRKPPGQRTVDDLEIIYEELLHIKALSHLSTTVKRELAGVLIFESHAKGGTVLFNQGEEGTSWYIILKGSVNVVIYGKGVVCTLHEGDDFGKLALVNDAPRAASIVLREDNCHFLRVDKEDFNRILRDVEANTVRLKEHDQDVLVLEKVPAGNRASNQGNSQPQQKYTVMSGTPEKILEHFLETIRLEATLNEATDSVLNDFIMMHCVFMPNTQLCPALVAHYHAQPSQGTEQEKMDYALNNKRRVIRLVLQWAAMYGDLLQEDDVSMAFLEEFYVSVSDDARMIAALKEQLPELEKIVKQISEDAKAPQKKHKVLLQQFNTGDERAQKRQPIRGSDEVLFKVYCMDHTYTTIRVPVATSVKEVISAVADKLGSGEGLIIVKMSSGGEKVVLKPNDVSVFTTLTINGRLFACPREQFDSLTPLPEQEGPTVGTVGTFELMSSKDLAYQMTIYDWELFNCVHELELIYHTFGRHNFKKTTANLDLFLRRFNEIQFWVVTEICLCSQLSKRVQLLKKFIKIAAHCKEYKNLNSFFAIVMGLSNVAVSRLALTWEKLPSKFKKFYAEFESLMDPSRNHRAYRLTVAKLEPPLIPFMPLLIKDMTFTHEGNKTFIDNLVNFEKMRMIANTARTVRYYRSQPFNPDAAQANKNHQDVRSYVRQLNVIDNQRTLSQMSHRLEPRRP
Papain (Carica papaya), sequence (P00784 whole entry, looked up): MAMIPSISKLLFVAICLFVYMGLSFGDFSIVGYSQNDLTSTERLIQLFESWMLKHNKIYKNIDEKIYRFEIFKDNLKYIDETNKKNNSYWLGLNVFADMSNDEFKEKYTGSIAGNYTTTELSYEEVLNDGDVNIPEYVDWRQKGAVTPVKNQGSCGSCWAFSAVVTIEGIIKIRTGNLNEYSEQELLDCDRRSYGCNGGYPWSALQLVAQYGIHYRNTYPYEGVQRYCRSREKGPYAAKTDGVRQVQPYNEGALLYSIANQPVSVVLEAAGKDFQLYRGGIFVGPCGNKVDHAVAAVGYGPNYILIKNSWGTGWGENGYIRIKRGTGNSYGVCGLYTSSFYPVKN

As to `C[C@]12CCC(=O)C=C1CC[C@@H]1[C@@H]2C(=O)C[C@@]2(C)[C@H]1CC[C@]2(O)C(=O)CO`, in [1], the result was inactive. In addition, the Potency entry in [2], in [3], in assay [4], in [5], in assay [6] and in assay [7] was “inactive” in each case. In addition, the Potency entry in [8] is “inactive”.

`CCn1ccnc1CC1COc2ccccc2O1` (configuration not stated): the outcome in assay [1] and in assay [10] was inactive. Further, the Potency entry in assay [2], in [3], in [4], in assay [6], in assay [9] and in assay [7] was “inactive” each time. For the same compound, the Potency entry in [8], in assay [11] and in [12] was “inactive” each time. The values for the Potency in assay [5] and in [13] were 1.74 µM (active) and 11.1 µM (active), respectively.

In the case of `COc1ccc([C@@H]2Sc3ccccc3N(CCN(C)C)C(=O)[C@@H]2OC(C)=O)cc1`, the outcome in [1] was inactive. In addition, the Potency entry in [2], in [3], in assay [4], in assay [5], in [6] and in [9] was “inactive” throughout. For the same compound, the Potency result in [7] and in assay [8] was “inactive” in each case.

With `NC(=O)N1c2ccccc2C=Cc2ccccc21`, the result in assay [1] was inactive. The Potency entry in [2], in [3], in [4], in assay [5], in [6] and in assay [9] was “inactive” throughout. For the same compound, the Potency result in [7] and in assay [8] was “inactive” throughout.

Consider `CC(N=C(NC#N)Nc1ccncc1)C(C)(C)C` (configuration not stated), for which the result in [1] was inactive. The Potency entry in [2], in assay [3], in assay [4], in assay [9] and in assay [7] was “inactive” throughout. Moreover, the Potency is 21.9 µM (active) in assay [5] and 3.89 µM (active) in assay [6].

Turning to `C[N+](C)(C)CCOC(=O)CCC(=O)OCC[N+](C)(C)C`, the result in [1] was inactive. Also, the Potency entry in assay [2], in assay [3], in assay [4], in assay [5], in assay [6] and in assay [9] was “inactive” each time. Further, the Potency entry in [7] and in assay [8] was “inactive” throughout.

`CN1C(=O)CC[C@H]1c1cccnc1`: the outcome in [1] was inactive. For the same compound, the Potency entry in [2], in assay [3], in [4], in assay [5], in assay [6] and in assay [9] was “inactive” each time. The Potency result in [7] and in [8] was “inactive” each time.

With `NCCCNCCSP(=O)(O)O`, in assay [1], the outcome was inactive. Further, the Potency entry in [2], in assay [3] and in assay [9] was “inactive” in each case. Moreover, in assay [4], the % pathology change, negative = correction is 18.3% [at 9.22 µM]. Also, the activity change, negative = inhibition in assay [5] is -0.206% [at 11.5 µM]; in assay [6], 13.8% [at 11.5 µM]. In addition, the outcome in assay [7] was “inactive [at 9.23 µM]”. Besides, in assay [8], the activity change, negative = cell killing was 5.49% [at 9.23 µM].

On to `C#CCN(C)CCCOc1ccc(Cl)cc1Cl`, for which the outcome in [1] was inactive. The Potency result in assay [2], in assay [3], in assay [4], in [9], in assay [7] and in assay [8] was “inactive” in each case. Moreover, the Potency is 1.55 µM (active) in [5] and 30.9 µM (active) in assay [6].

Turning to `c1cnc(N2CCN(Cc3ccc4c(c3)OCO4)CC2)nc1`, in [1], the result was inactive. The Potency result in assay [2], in [3], in assay [4], in assay [9], in assay [7] and in assay [8] was “inactive” in each case. Moreover, the Potency in assay [5] is 0.871 µM (active); in assay [6], 11 µM (active).
